# “And” between values parts separate entries of the source, which are not always exact repeats. Equal values may be shown once. Inconclusive results are not listed. Where a call stands in place of a potency, no number is given. A number with no mark means an inactive call. The source made the active and inactive calls. The call rests on the fitted dose curve; in most records, active means well fitted inhibition curve with a large enough effect; inconclusive means small, poorly fitted or top-dose-only effect; inactive means no such curve, though single readings can be large or run the other way.
# Assay: Primary fluorescence-based thiol-reactive (MSTI) qHTS assay for identification of artifact compounds. (AID 1845221); further: nearly all actives have a fitted effect of over 65% in size;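 on activity change, negative = thiol reactive: thiol-reactive compounds lower the probe fluorescence signal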
# Settings: MSTI thiol-reactivity probe, 1 h; series mostly up to 53.8 µM
# Excerpt: PI: Alexander Tropsha Ph.D.
# UNC Eshelman School of Pharmacy
# University of North Carolina, Chapel Hill, North Carolina
# Hits from high-throughput screening (HTS) of chemical libraries are often false positives due to their interference with the assay detection technology. In response to this problem, we generated the largest publicly available library of chemical liabilities and developed a free webtool to predict HTS artifacts, both of which are described herein. More specifically, we generated, curated, and integrated HTS datasets for thiol reactivity, redox activity, and luciferase (firefly and nano) activity. Using these curated datasets, we developed and validated several Quantitative Structure-Interference Relationship (QSIR) models to predict nuisance behavior. […] These models were employed for virtual profiling of the National Center for Advancing Translational Science's (NCATS) in-house library, and 256 compounds for each assay were selected for the experimental validation of nuisance behavior. The BA for these external predictions ranged from 58 to 78% for compounds within the applicability domains of the models. […] The models developed in this study, along with aggregation models previously developed by our group (SCAM Detective) were implemented in "Liability Predictor," an online tool which may be used as part of chemical library design or for triaging HTS hits. Both the models and the curated datasets are publicly available at https://liability.mml.unc.edu/.
# SEQUENCE No. (e.g., 1, 2, 3, etc.); […] (e.g., Cells, Incubation, Reagent, etc.); VALUE; DESCRIPTION.
# 1; Reagent; 4 uL; […].
# 2; Compounds and control; 16 nL; Kalypsis pin tool (Wako USA) equipped with a 1536-well pin head.
# 4; Detection; Fluorescence, ViewLux microplate reader, 525 nm excitation, 598 nm emission.
# NOTES (numbers refer to Sequence numbers above)
# 1. Assays determining (E)-2-(4-mercaptostyryl)-1,3,3-trimethyl-3H-indol-1-ium (MSTI) reactivity were performed as previously described in the literature with modifications for the quick identification of compounds reacting with thiol. In brief, 4 uL of MSTI or positive control Acetyl-MSTI (final concentrations of 4 uM and 4 uM, respectively) in assay buffer (2% DMSO in 1X PBS pH 7.4) was dispensed into all wells of a 1536-well assay plate (solid-bottom black plate; Greiner Bio One, Monroe, NC).
# 2. A Wako Pin-tool (Wako Automation, Richmond, VA) was used to transfer 16 nL of compounds (consisting of 7-plates in qHTS format, final concentration range 18.3 nM to 114 uM) or control MLS001163887 (final concentration range 1.22 nM to 40 uM).
# 3. Plates were centrifuged (121xg, 15 seconds) and incubated for 1 hour at room temperature protected from light.
# 4. Samples were read for fluorescence (Ex/Em = 525(20)/598(25) nm) on a ViewLux CCD imager (PerkinElmer). Data were normalized to Acetyl-MSTI (0% activity) and MSTI (100% activity) and the resulting percent inhibition data were fitted to a 4-parameter Hill equation using NCATS in-house software.
# Potency means the concentration at half of the fitted maximal effect.
SMILES,Potency,"activity change, negative = thiol reactive"
OCc1ccc(-c2ccc(-c3ccc(CO)s3)o2)s1,2.6 µM (active),–
Cc1cnc(Nc2ccc(F)cc2Cl)nc1-c1c[nH]c(C(=O)N[C@H](CO)c2cccc(Cl)c2)c1,inactive,–
COc1cccc2nc(-c3cccs3)nc(NN3C(=O)C=C(C)C3=O)c12,inactive,–
CN(C1CCc2c(c3ccccc3n2CC(=O)O)C1)S(=O)(=O)c1ccc(F)cc1 (stereo not given),2.67 µM (active) and 2.12 µM (active),–
NC(=O)Nc1cc(-c2cccc(F)c2)sc1C(=O)N[C@H]1CCCNC1,inactive,–
O=C(O)C1(Cc2cccc(Nc3nccs3)n2)CCC(Oc2cccc(Cl)c2F)CC1 (stereo not given),inactive,–
COc1cc(C(=O)N2CCC(N3CCN(C)CC3)CC2)ccc1Nc1ncc2c(n1)N(C)c1ccccc1C(=O)N2C,inactive,–
COC(=O)Nc1nc2ccc(C(=O)c3ccc(F)cc3)cc2[nH]1,inactive,–
CC(C)c1nn(-c2c(Cl)cccc2Cl)c2nc(Cc3ccc(OCCO)cc3)[nH]c(=O)c12,inactive,–
CNC(=O)CN1CCC(Oc2cc3c(Nc4cccc(Cl)c4F)ncnc3cc2OC)CC1,inactive,–
N#CCNC(=O)c1ccc(-c2ccnc(Nc3ccc(N4CCOCC4)cc3)n2)cc1,1.5 µM (active),–
Cc1c(C)n(Cc2ccc(-c3ccccc3C(=O)O)cc2)c2ccc(C(=O)N[C@@H](C)c3ccc([N+](=O)[O-])cc3)cc12,inactive,–
Clc1ccc2ncc(-c3cccc(NC4CNC4)n3)n2c1,inactive,–
c1nc2nc(Nc3ccc(N4CCOCC4)cc3)nc(NC3CCCCC3)c2[nH]1,0.922 µM (active),–
C=CC(=O)Nc1cccc(Oc2nc(Nc3ccc(N4CCN(C)CC4)cc3)ncc2Cl)c1,1.89 µM (active),–
COC(=O)Nc1ccc(-c2nc(N3CCOCC3)c3cnn(C4CCN(Cc5cccnc5)CC4)c3n2)cc1,inactive,–
CCOc1ccccc1OCCNC(C)Cc1ccc(OC)c(S(N)(=O)=O)c1 (stereo not given),inactive,–
Nc1ccccc1NC(=O)c1ccc(CNC(=O)OCc2cccnc2)cc1,inactive,–
CCNC(=O)Nc1ccc2ncc(Nc3ccc(C)cc3)nc2n1,inactive,–
CC1(C)CCC(c2ccc(Cl)cc2)=C(CN2CCN(c3ccc(C(=O)NS(=O)(=O)c4ccc(N[C@H](CCN5CCOCC5)CSc5ccccc5)c(S(=O)(=O)C(F)(F)F)c4)cc3)CC2)C1,inactive,–

SMILES,Potency,"activity change, negative = thiol reactive"
CC(=O)Nc1nc(C)c(-c2ccc(Cl)c(S(=O)(=O)NCCO)c2)s1,inactive,–
CCN(CC)CCNC(=O)c1ccc2nc(-c3ccccc3)c(-c3ccc(CN4CCC(n5c(=O)[nH]c6ccccc65)CC4)cc3)nc2c1,inactive,–
Cc1coc2c1C(=O)C(=O)c1c-2ccc2c1CCCC2(C)C,1.34 µM (active),–
COc1cccc(Nc2c(C(N)=O)cnc3c(C)cc(S(=O)(=O)c4cccc(C(=O)N(C)C)c4)cc23)c1,inactive,–
O=C(Nc1cn[nH]c1-c1nc2ccc(CN3CCOCC3)cc2[nH]1)NC1CC1,inactive,–
Cc1ccc(NC(=O)C2(c3ccc4c(c3)OC(F)(F)O4)CC2)nc1-c1cccc(C(=O)O)c1,inactive,–
O=C(O)Cn1nnc(-c2cc(N3CCC(Oc4cc(F)ccc4Br)CC3)no2)n1,inactive,–
Cc1cc(N2CCOCC2)cc2[nH]c(-c3c(NC[C@@H](O)c4cccc(Cl)c4)cc[nH]c3=O)nc12,1.68 µM (active),–
CNc1nccc(-c2cccnc2Oc2cc(C(=O)Nc3cccc(C(F)(F)F)c3)ccc2C)n1,inactive,–
O=C(CCCCCCC(=O)Nc1ccc([C@H]2O[C@@H](CSc3nc(-c4ccccc4)c(-c4ccccc4)o3)C[C@@H](c3ccc(CO)cc3)O2)cc1)NO,inactive,–
C[C@@H]1COC(Nc2ccc3ncnc(Nc4ccc(OCc5nccs5)c(Cl)c4)c3c2)=N1,inactive,–
Cc1cn(-c2cc(NC(=O)c3ccc(C)c(Nc4nccc(-c5cccnc5)n4)c3)cc(C(F)(F)F)c2)cn1,inactive,–
Nc1nc(Nc2ccc(S(N)(=O)=O)cc2)nn1C(=O)c1c(F)cccc1F,inactive,–
Cc1nc(N)ncc1-c1nc(N2CCOCC2)c2sc(C(C)(C)O)cc2n1,inactive,–
COc1ccc2c(c1)CC[C@@H](CN(C)CC(=O)O)[C@H]2c1ccccc1,inactive,–
COc1ccc2c(OCc3nnc4ccc(-c5ccccc5)nn34)ccnc2c1,inactive,–
CC(=O)c1c(C)c2cnc(Nc3ccc(N4CCNCC4)cn3)nc2n(C2CCCC2)c1=O,–,7.61% [at 6.41 µM]
NC1(Cc2ccc(Cl)cc2)CCN(c2ncnc3[nH]ccc23)CC1,inactive,–
Clc1cccc(-c2nnnn2Cc2cccnc2)c1Cl,inactive,–
Cc1[nH]nc2ccc(-c3cncc(OC[C@@H](N)Cc4ccccc4)c3)cc12,inactive,–
